From PubChem BioAssay (NCATS)
Results filed as inconclusive are left out. Calls of active or inactive are those of the source. Calls come from the whole dose curve; as a rule, active = well fitted inhibition curve with a large enough effect; inconclusive = small, poorly fitted or top-dose-only effect; inactive = flat fitted curve, though single readings scatter.

Experiments:
Assay in all cases: qHTS profiling for inhibitors of Plasmodium falciparum proliferation (AID 504749); note: nearly all actives have a fitted effect of over 60% in size
Conditions in all cases: P. falciparum in erythrocytes, SYBR Green DNA, 72 h; series mostly up to 28.7 µM
C2A = system: C2A
Outline: (§1)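 Infected RBCs, 0.3% parasitemia/2.5% Hct final; cpd 72 h, 37 C, 5% CO2; lysis buffer with saponin/triton/SYBR Green I, o/n RT dark; FI 485/535; norm. to artemisinin (0.29 uM) and DMSO.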

CP185 = system: CP185
Outline: as §1

CP194 = system: CP194
Outline: as §1

CP201 = system: CP201
Outline: as §1

CP237 = system: CP237
Outline: as §1

CP238 = system: CP238
Outline: as §1

CP250 = system: CP250
Outline: as §1

CP252 = system: CP252
Outline: as §1

CP256 = system: CP256
Outline: as §1

CP262 = system: CP262
Outline: as §1

CP266 = system: CP266
Outline: as §1

CP268 = system: CP268
Outline: as §1

CP269 = system: CP269
Outline: as §1

CP305 = system: CP305
Outline: as §1

CP325 = system: CP325
Outline: as §1

CP329 = system: CP329
Outline: as §1

P94_40 = system: P94_40
Outline: as §1

PAD = system: PAD
Outline: as §1

SC27B = system: SC27B
Outline: as §1

TAB109 = system: TAB109
Outline: as §1

Measured: Potency
Potency is the fitted concentration of half-maximal effect.

Cc1cn([C@H]2C[C@H](N=[N+]=[N-])[C@H](CO)O2)c(=O)[nH]c1=O
inactive: C2A | CP185 | CP194 | CP201 | CP237 | CP238 | CP250 | CP252 | CP256 | CP262 | CP266 | CP268 | CP269 | CP305 | CP325 | CP329 | P94_40 | PAD | SC27B | TAB109

O=C(O)[C@@H](S)[C@H](S)C(=O)O
active: C2A 7.08 µM | CP185 11.2 µM | CP194 15.1 µM | CP201 12 µM | CP237 7.08 µM | CP238 12.6 µM | CP250 7.08 µM | CP252 10 µM | CP256 7.94 µM | CP262 6.75 µM | CP266 9.53 µM | CP268 13.5 µM | CP269 6.75 µM | CP305 7.57 µM | CP325 9.53 µM | CP329 10.7 µM | P94_40 4.47 µM | PAD 8.91 µM | SC27B 11.2 µM | TAB109 5.62 µM

NS(=O)(=O)c1cc2c(cc1Cl)N[C@H](Cc1ccccc1)NS2(=O)=O
inactive: C2A | CP185 | CP194 | CP201 | CP237 | CP238 | CP250 | CP252 | CP256 | CP262 | CP266 | CP268 | CP269 | CP305 | CP325 | CP329 | P94_40 | PAD | SC27B | TAB109

CC(C)(C)NC[C@@H](O)c1ccc(O)c(CO)n1
inactive: C2A | CP185 | CP194 | CP201 | CP237 | CP238 | CP250 | CP252 | CP256 | CP262 | CP266 | CP268 | CP269 | CP305 | CP325 | CP329 | P94_40 | PAD | SC27B | TAB109

C[C@]12CC[C@H]3c4ccc(O)cc4CC[C@@H]3[C@H]1CC[C@@H]2OC(=O)CCC1CCCC1
active: CP237 8.91 µM | PAD 10 µM
inactive: C2A | CP185 | CP194 | CP201 | CP238 | CP250 | CP252 | CP256 | CP262 | CP266 | CP268 | CP269 | CP305 | CP325 | CP329 | P94_40 | SC27B | TAB109

CN(C)[C@H]1C(=O)C(C(=O)NCN2CCCC2)=C(O)[C@]2(O)C(=O)C3=C(O)c4c(O)cccc4[C@](C)(O)[C@H]3C[C@H]12
inactive: C2A | CP185 | CP194 | CP201 | CP237 | CP238 | CP250 | CP252 | CP256 | CP262 | CP266 | CP268 | CP269 | CP305 | CP325 | CP329 | P94_40 | PAD | SC27B | TAB109
